# From PubChem BioAssay AID651789 (National Center for Advancing Translational Sciences (NCATS), 2012)
# Records with an inconclusive call do not appear. Where a call stands in place of a potency, no number is given. Active and inactive are the calls of the source. Calls come from the whole dose curve; as a rule, active = well fitted inhibition curve with a large enough effect; inconclusive = small, poorly fitted or top-dose-only effect; inactive = no such curve, though single readings can be large or run the other way.
# Assay: Acumen qHTS Assay for Inhibitors of the mTORC1 Signaling Pathway in WT MEF Cells: Hit Validation; note: nearly all actives have a fitted effect of over 60% in size
# Conditions: Acumen imaging; series mostly up to 37.3 µM
# How it was run: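 Read-out is immunofluorescent phospho-rpS6 (Ser235/236) normalised to PI-stained cell number, reported as % active cells using a 7.5 nM rapamycin threshold. Cells: WT or Tsc2-/-, p53-/- MEFs, compound-exposed 24 h at 37C; PI count also tracks viability.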
# Potency is the fitted concentration of half-maximal effect.
row,SMILES,Potency
1,CCC(C)Sc1oc(-c2ccco2)nc1S(=O)(=O)c1ccc(C)cc1 (stereo not given),inactive
2,Cc1ccc([C@H]2Nc3ccc(S(=O)(=O)Nc4cccc(Cl)c4C)cc3[C@H]3C=CC[C@H]32)cc1,inactive
3,COc1cc(OC)c(NC(=O)Nc2ccc3c(c2)N(C)C(=O)c2ccccc2S3)cc1Cl,5.21 µM (active)
4,CCOc1ccc(CCNCc2c(C(=O)O)n(Cc3ccc(C)cc3)c3cc(OC)ccc23)cc1,inactive
5,CS(=O)(=O)CCNCc1ccc(-c2ccc3ncnc(Nc4ccc(OCc5cccc(F)c5)c(Cl)c4)c3c2)o1,inactive
6,CCN(Cc1nc(-c2ccc(OC)cc2)oc1C)S(=O)(=O)c1ccc(Cl)cc1,inactive
7,CCc1ccc(NC(=O)CSc2nccn2C2CCCC2)cc1,inactive
8,O=S(=O)(NCC(c1ccco1)S(=O)(=O)c1cccs1)c1ccc(Cl)cc1 (stereo not given),inactive
9,COc1cc(C2CC(=O)Nc3cc4c(cc32)OCCO4)cc(Br)c1OC (stereo not given),0.0521 µM (active)
10,CCN1CCC(N(Cc2ccc(F)cc2)C(=O)Nc2ccc(C)c(F)c2)CC1,inactive
11,COc1cc(NC(=O)c2cccc3c2C(=O)N(C2CCCCC2)C3)cc(OC)c1OC,inactive
12,CCc1ccc(NC(=O)Cn2nc(C(F)(F)F)c3c2CCCC3)cc1,inactive
13,COc1ccc(Oc2nc3c(C)cccn3c(=O)c2/C=C(\C#N)c2nc3ccccc3[nH]2)cc1,inactive
14,COc1ccc(CCNC(=O)CCCn2nc(C)c3sc4ccccc4c3c2=O)cc1OC,inactive
15,CC1=C(C(=O)OC2CCCC2)C(c2ccccc2Cl)CC(=O)N1 (stereo not given),inactive
16,CCCCC(CC)CNC(=O)c1ccc(Cn2c(=O)[nH]c3cc(OC)c(OC)cc3c2=O)cc1 (stereo not given),13.1 µM (active)
17,COc1ccc2cc(CNc3ccccc3)c(=O)n(CC(=O)Nc3ccc(C)cc3C)c2c1,inactive
18,CCOc1cc(C(=O)Nc2ccc(-c3cn4cccnc4n3)cc2)cc(OCC)c1OCC,inactive
19,Cc1cccc(NC(=O)c2c(NC(=O)C(F)(F)F)sc3c2CCCCC3)c1,inactive
20,COc1cc(Cl)c(C)cc1NC(=O)C1CCN(c2nc3ccccc3n3cccc23)CC1,inactive

row,SMILES,Potency
1,CCOc1ccc(N(Cc2ccccc2)C(=O)c2nc(S(C)(=O)=O)ncc2Cl)cc1,2.07 µM (active)
2,CCCSc1ncc(Cl)c(C(=O)Nc2ccc(S(=O)(=O)N3CCCCC3C)cc2)n1 (stereo not given),inactive
3,Cc1ccc(C(=O)CC2(O)C(=O)N(Cc3ccccc3)c3ccc(Br)cc32)cc1 (stereo not given),inactive
4,O=C(CN1C(=O)C(c2ccc(F)cc2)=NC12CCCCCC2)Nc1ccccc1Cl,inactive
5,COc1ccc(S(=O)(=O)N(CCc2ccccc2)CC(=O)Nc2cccc(OC)c2)cc1,inactive
6,CCN(CC)CCn1c(=N)n(CC(O)COc2ccccc2C)c2ccccc21 (stereo not given),11.7 µM (active)
7,Cc1cc(NCc2ccc(Cl)cc2)n2cnnc2n1,inactive
8,Cc1ccccc1C(=O)N1CCN(CCc2ccccn2)CC1,inactive
9,CCS(=O)(=O)c1ncc(Cl)c(C(=O)N2CCN(c3cccc(Cl)c3)CC2)n1,2.61 µM (active)
10,COc1ccc(N(C)C(=O)c2cc(S(=O)(=O)N3CCc4ccccc43)cn2C)c(OC)c1,inactive
11,Cc1ccc(C)c(Cn2c3ccccc3c3cnn(CC(=O)NC(C)CCc4ccccc4)c(=O)c32)c1 (stereo not given),18.5 µM (active)
12,CCc1ccc(C(=O)CC2(O)C(=O)N(CCc3ccccc3)c3ccc(Cl)cc32)cc1 (stereo not given),inactive
13,CCCCCCCCCCCCCCC[C@H](O)[C@@H](N)CO,inactive
14,O=C(Nc1ccc(Cl)cc1)C1CCC(CNS(=O)(=O)c2ccc(Br)s2)CC1 (stereo not given),inactive
15,CC(=O)N1CCCc2cc(S(=O)(=O)N(Cc3ccccc3)C(C)C)ccc21,inactive
16,Cc1cccc(Nc2nnc(-c3ccc(C)c(S(=O)(=O)N4CCN(C)CC4)c3)c3ccccc23)c1,inactive
17,COCc1oc2ccc(NS(=O)(=O)c3ccc(C)cc3)cc2c1C(=O)OC,5.85 µM (active)
18,CC(C)(C)C1CCc2c(sc(NC(=O)C3c4ccccc4Oc4ccccc43)c2C(N)=O)C1 (stereo not given),inactive
19,Cc1ccc(NC(=O)CSc2ccc(-c3ccccn3)nn2)cc1F,inactive
20,COc1ccc(OCC(O)Cn2c(=N)n(CCN3CCCCC3)c3ccccc32)cc1 (stereo not given),inactive
